# Most compounds without a hit are left out; they make up all but 12% or so of the library.
# JMJD2A Tudor inh: JMJD2A Tudor domain (human) inhibition. O75164. AlphaScreen JMJD2A-Tudor / H3K4me3 peptide binding. Potency, µM (highest dose often 114 µM), for the others: top-dose activity change, negative = inhibition, hits mostly inhibitors. 390,000 compounds, 4.4% hits. AID 504339; note: % is set by controls: 0 for no effect and ±100 for the full control effect; nearly all actives have a fitted effect of over 50% in size
# Sfp PPTase inh: blocks B. subtilis Sfp PPTase activity; 310,000 compounds, 3.5% hits; Potency, µM, for the others: largest response in the series, negative = inhibition, hits mostly inhibitors; Biochemical Sfp PPTase activity, qHTS;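 note: the enzyme is Sfp with the accession as filed and its product quenches rhodamine fluorescence; 0% = enzyme reaction without inhibitor and -100% = no enzyme wells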
#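 Buffer: 50 mM Hepes-Na pH 7.6, 10 mM MgCl2, 0.01% Nonidet P-40, 0.01% BSA. Enzyme 15 nM, pre-exposed to compound 15 min; substrates then added and fluorescence change tracked over 30 min.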
# BAZ2B block: blocks human BAZ2B; Q9UIF8; AlphaScreen BAZ2B-H3K14Ac peptide displacement; Potency, µM (highest dose often 114 µM), for the others: top-dose activity change, negative = inhibition, actives largely listed as inhibitors; 360,000 compounds, 4.4% hits; AID 504333; note: % is set by controls: 0 for no effect and ±100 for the full control effect; nearly all actives have a fitted effect of over 60% in size
#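 Protein-peptide AlphaScreen: BAZ2B 50 nM, b-H3K14Ac 50 nM, 1x PBS pH 7.4 + 0.01% Tween-20. Preincubation 30 min RT; cpd 30 min RT (top 110 uM); beads 20 min RT, light-protected.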
# HP1b chromo inh: HP1-beta chromodomain-methylated histone interaction inhibition; P83916; AlphaScreen HP1-beta / biotin-H3K9me3 peptide binding; Potency, µM (series often up to 114 µM), without a hit: top-dose activity change, negative = inhibition, usual class: inhibitors; 390,000 compounds, 0.56% hits; note: nearly all actives have a fitted effect of over 70% in size
#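 Compound inhibition of the preformed complex between 50 nM HP1-beta and 50 nM biotinylated H3K9me3 peptide was read by AlphaScreen. Buffer was PBS pH 7.4 with 0.01% Tween-20. Incubations ran 30 min at room temperature, with 10 ug/mL donor/acceptor beads.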
# G9a block: blocks human histone lysine methyltransferase G9a; Q96KQ7; G9a H3K9 monomethylation, AlphaScreen, 2 h; Potency, µM (doses to about 102 µM), for the others: at the top dose activity, negative = inhibition, hits mostly inhibitors; 350,000 compounds, 8.8% hits; AID 504332; note: % is set by controls: 0 for no effect and ±100 for the full control effect; nearly all actives have a fitted effect of over 75% in size
#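 Signal arises when biotinylated H3K9 peptide, once monomethylated, bridges streptavidin donor and antibody-captured acceptor beads. Enzyme at 20 nM was preincubated 15 min with test compounds; peptide 500 nM and SAM 20 uM then reacted for 2 h.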
# Active calls of the source: *; ? = inconclusive; . = no result shown; ! = a repeat was not active; [ ] = dose if it differs, or a comment. Calls come from the whole dose curve; as a rule, active = well fitted curve in the direction sought with a large enough effect; inconclusive = small, poorly fitted or top-dose-only effect, or another doubt; inactive = no such curve, though single readings can be large; an effect the other way counts as inactive or inconclusive. Potency is the fitted concentration of half-maximal effect.
SMILES,JMJD2A Tudor inh,Sfp PPTase inh,BAZ2B block,HP1b chromo inh,G9a block
O=C(O)c1cc(-c2ccco2)nc2ccc(Br)cc12,12.6µM*!,12.6µM*!,11.4%,56.2µM*!,3.55µM*
Fc1cc(Br)ccc1NC(=S)NCCc1ccccc1,5.8%,-5.8%,6.6%,39.2%,68.6%
Cc1ccc(-c2nc3scc(CCNC(=O)Cc4ccc(Cl)cc4)n3n2)cc1,-1.6%,.,5.3%,29.9%[57 µM],8.6%[59 µM]
CC(=O)N1CCN(Cc2nc3cc(NC(=O)c4cccs4)ccc3n2C)CC1,4.5%,10.1%,7.9%,24.2%,58.8%
COc1ccc(NC(=O)CCNS(=O)(=O)c2cc(Br)cnc2N)c(OC)c1,-34.5%,7.7%,-27.2%,26.5%,21.9%
COc1cccc(CNc2ccc(S(N)(=O)=O)cc2)c1OC,-7.4%,12.2%,0.7%,25.3%,13.6%[12.7 µM]
O=C(Nc1nnc(-c2ccc(F)cc2)o1)c1ccco1,79.4µM*,10.0%,50.1µM*,47.0%,26.7%[12.7 µM]
CN(C)CC(=O)N1CCc2ccccc2C1,11.2µM*,-13.2%,50.1µM*,-32.7%,?
Cc1noc(NS(=O)(=O)c2ccc(NC(=O)CSc3ncccn3)cc2)c1C,-29.7%,28.0%,2.8%,37.7%,?
N#CC1=C2N=C(N)c3c(sc4c3CCCCC4)N2C2=C(C(=O)CCC2)C1c1ccccc1 (stereo unspecified),?,-24.6%,44.7µM*,-6.3%,-9.3%[59 µM]
Cc1cc(C)cc(C(=O)NC(=S)Nc2ccc3c(c2)OCCO3)c1,?,8.9%,?,?,25.1µM*
Cc1ccc(-n2c(=O)[nH]c3sc4c(c3c2=O)CCNC4)cc1C,-17.1%,.,-2.2%,15.7%,-21.2%[59 µM]
CCN(Cc1ccncc1)C(=S)NCc1ccccc1,-1.6%,-6.5%,-1.8%,7.3%,50.1µM*
O=C(NCc1cccs1)Nc1cccs1,-22.3%,17.8µM*,-1.3%,-32.5%,-11.3%[2.33 µM]
CC(NC(=O)/C=C/c1ccco1)c1nc2ccccc2n1Cc1ccccc1F (stereo unspecified),-24.3%,?,-37.6%,3.1%,?
O=C(CSc1nc2cc(Cl)ccc2s1)NC(=O)NCc1ccco1,?,89.1µM*,-12.0%,-2.7%,-4.7%[59 µM]
CCOC(=O)N1CCN(S(=O)(=O)c2ccc(C(=O)N(CCN(C)C)c3nc4ccc(CC)cc4s3)cc2)CC1,?,2.4%,?,-1.0%,50.1µM*
CC(=O)OC1CCC2(C)C3=C(CCC2C1(C)C)[C@]1(C)CCC(C(C)CCC=C(C)C)[C@]1(C)CC3 (stereo partly specified),.,-4.0%,.,.,-2.0%[2.33 µM]
O=C1CCCC(C(C(=O)OCc2ccccc2)C(=O)OCc2ccccc2)C1 (stereo unspecified),.,-5.1%,.,.,.
C=CCC(C)(NCc1ccccc1)C(=O)OCC (stereo unspecified),.,-27.3%,.,.,.
c1ccc2c(c1)NCCS2,50.1µM*,89.1µM*,50.1µM*,-25.7%,16.4%[0.501 µM]
NC(=O)c1cc(-c2ccccc2)nc(N2CCOCC2)n1,11.3%,10.2%,-1.6%,32.3%,21.0%[59 µM]
Cc1ccc2oc(=O)c3cc(C(=O)NCCN4CCc5ccccc5C4)sc3c2c1,-23.6%,-19.5%,-28.1%,39.0%,50.1µM*
CCCN1CCN(CCNC(=O)Nc2cc(OC)cc(OC)c2)CC1,-16.0%,.,-10.3%,15.5%,2.1%[59 µM]
O=C(CN1CCN(S(=O)(=O)c2ccccc2)CC1)Nc1cccc(C(F)(F)F)c1,79.4µM*,8.9%,19.5%,-10.4%,19.9%[59 µM]
CC(=Nc1ccccc1)C1=C(O)CSC1=O,-17.8%,?,?,-5.3%,50.1µM*
O=C(NCc1nc2ccccc2[nH]1)c1cccc(Cl)c1,-0.7%,.,-2.0%,31.2%,5.5%[59 µM]
CC(=O)N(C(C)=O)N1C(=O)/C(=C/c2ccc(Cl)cc2)SC1=S,11.2µM*,-6.8%,28.2µM*,10µM*,14.1µM*
CN1CCN(Cc2nc3ccccc3c(=O)n2Cc2nc(-c3ccc([N+](=O)[O-])cc3)cs2)CC1,20µM*,-15.9%,-39.0%,?,22.4µM*
COC(=O)N1CCN(c2ccc(Cl)c(Cl)c2)CC1,23.1%,4.6%,-1.1%,22.5%,5.9%[59 µM]

# Bioassay records: PubChem, National Center for Advancing Translational Sciences (NCATS)
